The test in a line: p53 small molecule agonists, cell-based qHTS assay with human liver microsomes (AID 1963577). The procedure, abridged:
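Metabolically competent format: test substances, human liver microsomes and NADPH (both 0.5 mg/mL final) incubated with p53RE-bla cells 16 h at 37 C. Beta-lactamase reporter signal then quantified by fluorescence.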
On the technique in general: qHTS replaces the single test concentration by a dilution series.

Drawing on PubChem BioAssay (Tox21), this text covers Potency for 46 compounds.

Results filed as inconclusive are left out. Entries that show only a call come without a potency. Calls of active or inactive are those of the source. The call rests on the fitted dose curve.
Potency means the concentration at half of the fitted maximal effect.

Regarding `O=C(O)C(F)(F)C(F)(F)C(F)(F)C(F)(F)C(F)(F)C(F)(F)C(F)(F)C(F)(F)C(F)(F)F`, the Potency entry was “inactive”. As for `O=C(N[C@H]1N=C(c2ccccc2F)c2cccc3c2N(CC3)C1=O)c1cc2ccccc2[nH]1`, the Potency result was “inactive”. Take `CCCCc1c(C)nc(NCC)nc1OS(=O)(=O)N(C)C`: the Potency result was “inactive”. For `CC(=O)C(Cl)C(=O)N(C)C` (stereo unspecified), the Potency result is “inactive”.

In the case of `C=CC(=O)OCCN(C)C`, the Potency entry was “inactive”.

For `CC(C)=CCOc1c2occc2cc2ccc(=O)oc12`, the Potency result is “inactive”. As for `CCCOC(=O)Cc1ccc(OCC(=O)N(CC)CC)c(OC)c1`, the Potency entry was “inactive”. For `O=[N+]([O-])c1cc(C(F)(F)F)c(Cl)c([N+](=O)[O-])c1Cl`, the Potency result was “inactive”. As for `CCC1(c2ccccc2)C(=O)NC(=O)NC1=O`, the Potency entry was “inactive”. `O=c1oc2ccccc2c(O)c1C1CCCc2ccccc21` (stereo unspecified): the Potency result was “inactive”. For the compound `N#CSCc1ccccc1`, the Potency entry was “inactive”. On to `C#CC(O)(C=CCl)CC` (stereo unspecified), for which the Potency result is “inactive”. Consider `N#C/C=C/c1ccccc1`, for which the Potency result was “inactive”.

As for `C=CC(=O)OCC(COC(=O)C=C)(COC(=O)C=C)COC(=O)C=C`, the Potency entry is “inactive”.

In the case of `CC(CC(C(N)=O)(c1ccccc1)c1ccccc1)N(C)C` (stereo unspecified), the Potency result is “inactive”. Next, `OC(c1ccccc1)(c1ccccc1)C1CCNCC1`: “inactive”; `CC(=O)CN(CC(C)=O)N=O`: “inactive”; `NC1CCC(CC2CCC(N)CC2)CC1` (stereo unspecified): “inactive”. Regarding `O=CC(Br)(Br)Br`, the Potency result was “inactive”. Consider `NC(=O)C(Cl)Cl`, for which the Potency result was “inactive”.

On to `CCc1ccc(C2CCNCC2)cc1`, for which the Potency entry was “inactive”. Consider `C(COCC1CO1)OCC1CO1` (stereo unspecified), for which the Potency result is “inactive”. With `O=[Se]=O`, the Potency entry was “inactive”. Regarding `Fc1ccc(C(OCCN2CCN(CCCc3ccccc3)CC2)c2ccc(F)cc2)cc1`, the Potency result is “inactive”. Take `O=C(Cl)c1ccccc1F`: the Potency result was “inactive”. In the case of `CC(c1ccccc1)(c1ccc(O)cc1)c1ccc(O)cc1`, the Potency entry is “inactive”. As for `NC(=O)c1ccc(N)nc1`, the Potency entry is “inactive”. For `O=C(O)c1cc[c]([Hg][Cl])cc1`, the Potency result is “inactive”.

`O=C(CCCN1CCC2(CC1)C(=O)NCN2c1ccccc1)c1ccc(F)cc1`: the Potency result was “inactive”. In the case of `CCCSC(=O)N(CCC)CCC`, the Potency result was “inactive”. Consider `Clc1ccccc1N1CCNCC1`, for which the Potency entry was “inactive”. Take `CCC(C)c1cc([N+](=O)[O-])cc([N+](=O)[O-])c1OC(=O)C=C(C)C` (stereo unspecified): the Potency entry is “inactive”.

As to `CC(C)OC(=O)C(O)(c1ccc(Cl)cc1)c1ccc(Cl)cc1`, the Potency entry is “inactive”. As to `FC(F)OC(F)(F)C(F)Cl` (stereo unspecified), the Potency result was “inactive”. Regarding `CSC1=N[C@@](C)(c2ccccc2)C(=O)N1Nc1ccccc1`, the Potency result was “inactive”. Next, `NCC1(CC(=O)O)CCCCC1`: “inactive”. `CC(O)C#N` (stereo unspecified): the Potency entry was “inactive”. For the compound `Clc1ccc(CCC(Cn2ccnc2)Sc2c(Cl)cccc2Cl)cc1` (stereo unspecified), the Potency result is “inactive”. For `S=C=Nc1cccc2ccccc12`, the Potency result was “inactive”.

On to `CC(C)(C)c1ccc(CSc2cnn(C(C)(C)C)c(=O)c2Cl)cc1`, for which the Potency entry is “inactive”.

`C=C(Cl)Cl`: the Potency entry is “inactive”. In the case of `OP(O)c1ccccc1`, the Potency entry was “inactive”. As to `CCOP(=S)(OCC)SCS(=O)(=O)CC`, the Potency was 1620 nM (active). For `CSSC`, the Potency result is “inactive”. Next, `CCOP(=S)(OCC)SCn1nnc2ccccc2c1=O`: 3240 nM (active); `NP(N)(=O)NC(=O)c1ccc(F)cc1`: “inactive”.
